# Assay results from PubChem BioAssay.
# For some assays here: Potency and affinity values are given separately. Activity calls are given as the source filed them.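 The calls were made as follows, unless noted: active = calcium signal cut by more than 3 SD below the full-agonist control yet still positive, in both repeats and the earlier primary screen; inactive = the rest.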
# Experiments:
# [1] = tested on: TRPC4 beta (transient receptor potential cation channel C4), mouse; assay: TRPC4 cation channel opening, retest – cell-based, Fluo4 calcium, HEK293 TRPC4beta/mu-opioid, duplicates, 10 µM, confirmation (AID 2426;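 active = fluorescence ratio normalized to control raised more than 50% in primary screen plus both repeat runs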); details: Fluo4 calcium fluorescence, at 10 µM; stronger effect = higher value
# [2] = tested on: transient receptor potential cation channel C4 beta (TRPC4), mouse; assay: TRPC4 cation channel opening, second retest – cell-based, second round, Fluo4, HEK293 TRPC4beta/mu-opioid, 1 µM, confirmation (AID 2461;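 active = primary screen active and over 50% activation in each of two duplicate runs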); details: Fluo4 calcium fluorescence, at 1 µM; stronger effect = higher value
# [3] = tested on: TRPC4 (transient receptor potential cation channel C4 beta), mouse; assay: potentiation of DAMGO EC20 TRPC4 response – cell-based, second round, Fluo-4, HEK293 TRPC4beta/mu-opioid, 1 µM, confirmation (AID 2554;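 active = primary screen hit whose fluorescence ratio, in both repeats, exceeds the weak agonist control mean by 3 SD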); details: DAMGO EC20, Fluo-4 calcium flux, at 1 µM; stronger effect = higher value
# [4] = tested on: TRPC4 beta (transient receptor potential cation channel C4), mouse; assay: potentiation of DAMGO EC20 TRPC4 response – cell-based, Fluo-4, HEK293 TRPC4beta/mu-opioid, confirmation (AID 2555;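 active = primary screen hit whose calcium fluorescence ratio, in both repeats, exceeds the weak agonist control mean by 3 SD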); details: DAMGO EC20, Fluo-4 calcium flux, at 10 µM; stronger effect = higher value
# [5] = target: Short transient receptor potential channel 4 (Mus musculus) (UniProt Q9QUQ5); assay: blockers of DAMGO-evoked TRPC4 calcium flux – cell-based, Fluo4, HEK293 TRPC4beta/mu-opioid, confirmation (AID 2636); details: at 10 µM; stronger effect = higher value
# Sequence of Short transient receptor potential channel 4 (Mus musculus) (Q9QUQ5 whole entry, looked up): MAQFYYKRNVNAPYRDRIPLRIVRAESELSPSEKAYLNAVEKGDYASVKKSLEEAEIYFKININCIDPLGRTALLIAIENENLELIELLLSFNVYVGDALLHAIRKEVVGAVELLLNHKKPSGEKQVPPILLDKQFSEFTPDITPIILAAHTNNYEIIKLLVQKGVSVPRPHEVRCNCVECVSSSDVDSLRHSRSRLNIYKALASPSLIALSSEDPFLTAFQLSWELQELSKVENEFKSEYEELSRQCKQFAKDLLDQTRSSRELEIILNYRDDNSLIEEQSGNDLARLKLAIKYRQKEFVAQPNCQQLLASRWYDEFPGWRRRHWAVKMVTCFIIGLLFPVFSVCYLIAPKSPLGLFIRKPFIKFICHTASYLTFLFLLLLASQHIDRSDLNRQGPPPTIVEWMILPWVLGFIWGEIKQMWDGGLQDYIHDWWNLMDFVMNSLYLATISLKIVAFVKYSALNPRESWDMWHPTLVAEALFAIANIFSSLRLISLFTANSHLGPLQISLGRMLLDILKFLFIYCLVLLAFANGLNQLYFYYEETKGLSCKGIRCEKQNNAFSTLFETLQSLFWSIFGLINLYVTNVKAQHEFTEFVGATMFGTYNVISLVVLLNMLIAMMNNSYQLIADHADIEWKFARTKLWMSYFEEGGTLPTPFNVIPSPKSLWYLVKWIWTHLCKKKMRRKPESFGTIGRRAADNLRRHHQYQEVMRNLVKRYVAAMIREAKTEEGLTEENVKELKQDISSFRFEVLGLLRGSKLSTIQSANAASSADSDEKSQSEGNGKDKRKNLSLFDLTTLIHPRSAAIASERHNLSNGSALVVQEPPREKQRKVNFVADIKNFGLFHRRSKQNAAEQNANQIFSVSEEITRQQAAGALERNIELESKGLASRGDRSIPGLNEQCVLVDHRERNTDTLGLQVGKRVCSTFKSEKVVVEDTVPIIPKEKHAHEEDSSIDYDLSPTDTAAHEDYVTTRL
# [6] = target: Short transient receptor potential channel 4 (Mus musculus) (UniProt Q9QUQ5); assay: blockers of DAMGO-evoked TRPC4 calcium flux – cell-based, second round, Fluo4, HEK293 TRPC4beta/mu-opioid, 1 µM, confirmation (AID 2637;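 active = calcium signal ratio cut to more than 3 SD under the fully stimulated control mean yet still positive, in both repeats and the primary screen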); details: at 1 µM; stronger effect = higher value
# [7] = target: Short transient receptor potential channel 4 (Mus musculus) (UniProt Q9QUQ5); assay: calcium entry via TRPC4 opening agents – cell-based, HEK293 TRPC4/mu-opioid, Fluo-4 calcium, dose response (AID 434937;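 active = primary screen activator hit with a dose response curve and TRPC4 channel activation at any tested dose; inactive = no activation, no dose response, or not a primary hit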)
# [8] = target: Short transient receptor potential channel 4 (Mus musculus) (UniProt Q9QUQ5); assay: potentiation of DAMGO-evoked TRPC4 calcium signal – cell-based, HEK293 TRPC4/mu-opioid, Fluo-4 calcium, EC20 DAMGO, dose response (AID 434941;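 active = earlier screen potentiator hit that boosts the TRPC4 ion channel at some dose, with a dose response; inactive = no potentiation, no dose response, or not a prior hit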;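 also: calcium entry triggered by an EC20 dose of DAMGO at the co-expressed mu-opioid receptor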)
# [9] = target: Short transient receptor potential channel 4 (Mus musculus) (UniProt Q9QUQ5); assay: block of DAMGO-driven TRPC4 calcium entry – cell-based, HEK293 TRPC4/mu-opioid, Fluo-4 calcium, dose response (AID 434942;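 active = primary screen inhibitor hit that blocks the TRPC4 channel at some tested dose, yielding a dose curve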)
# [10] = target: Short transient receptor potential channel 6 (Mus musculus) (UniProt Q61143); assay: TRPC6 blockade by TRPC4 inhibitor hits – cell-based, HEK293, membrane potential dye, duplicate, selectivity assay for TRPC4 inhibitor project, confirmation (AID 434948;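 active = active in primary screen and both duplicates, each dropping signal beyond three positive-control SD with fluorescence still positive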); details: HEK293 TRPC6, membrane potential dye fluorescence, at 10 µM, stimulated with maximal-effect acetylcholine; stronger effect = higher value
# Sequence of Short transient receptor potential channel 6 (Mus musculus) (Q61143 whole entry, looked up): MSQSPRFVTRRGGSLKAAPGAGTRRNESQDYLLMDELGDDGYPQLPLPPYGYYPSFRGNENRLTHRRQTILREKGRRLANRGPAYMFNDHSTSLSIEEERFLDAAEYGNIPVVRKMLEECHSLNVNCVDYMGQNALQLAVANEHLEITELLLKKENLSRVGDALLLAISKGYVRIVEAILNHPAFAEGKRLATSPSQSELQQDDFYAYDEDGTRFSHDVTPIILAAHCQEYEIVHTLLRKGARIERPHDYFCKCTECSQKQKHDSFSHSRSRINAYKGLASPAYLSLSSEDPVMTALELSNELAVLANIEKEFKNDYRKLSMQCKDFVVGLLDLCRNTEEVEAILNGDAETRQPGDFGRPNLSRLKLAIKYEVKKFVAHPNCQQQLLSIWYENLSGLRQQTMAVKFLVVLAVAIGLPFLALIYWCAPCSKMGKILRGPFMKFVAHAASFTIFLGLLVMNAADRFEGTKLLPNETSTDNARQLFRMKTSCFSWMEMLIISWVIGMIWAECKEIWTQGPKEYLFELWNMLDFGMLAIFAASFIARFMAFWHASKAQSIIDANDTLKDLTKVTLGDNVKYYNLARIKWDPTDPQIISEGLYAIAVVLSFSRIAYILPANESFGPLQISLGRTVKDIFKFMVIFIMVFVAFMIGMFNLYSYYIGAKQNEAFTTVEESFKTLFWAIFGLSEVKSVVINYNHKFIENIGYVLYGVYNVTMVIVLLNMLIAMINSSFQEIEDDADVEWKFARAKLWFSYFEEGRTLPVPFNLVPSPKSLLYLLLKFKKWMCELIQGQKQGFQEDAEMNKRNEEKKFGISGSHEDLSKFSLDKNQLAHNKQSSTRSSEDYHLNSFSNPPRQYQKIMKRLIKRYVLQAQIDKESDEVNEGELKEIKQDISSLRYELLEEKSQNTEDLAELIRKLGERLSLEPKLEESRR
# [11] = target: Short transient receptor potential channel 6 (Mus musculus) (UniProt Q61143); assay: TRPC6 opening by TRPC4 activator hits – cell-based, HEK293, membrane potential dye, duplicate, selectivity assay for TRPC4 activator project, confirmation (AID 434950;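 active = membrane potential signal rise above negative control mean plus 3 SD in both duplicates, also active in the earlier TRPC4 screen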); details: HEK293 TRPC6, membrane potential fluorescence, at 10 µM; activation: stronger effect = higher value; outcome: activation
# [12] = target: Short transient receptor potential channel 6 (Mus musculus) (UniProt Q61143); assay: positive modulators of mouse TRPC6 channel – HEK293 cells, membrane potential dye, duplicate, selectivity assay for TRPC4 potentiator project, confirmation (AID 434952;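 active = compound raising the membrane signal above positive-control mean plus 3 SD in both repeats, and a primary screen hit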); details: HEK293 TRPC6, membrane potential dye fluorescence, at 10 µM, maximal acetylcholine added after compound; stronger effect = higher value
# [13] = target: Short transient receptor potential channel 4 (Mus musculus) (UniProt Q9QUQ5); assay: calcium flux activators in TRPC4/5HT1a cells, counter-screen for TRPC4 activator project, cell-based, second counter screen, HEK293 TRPC4/5HT1a, Fluo-4 (AID 434977;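 active = calcium signal rise above buffer-control mean plus 5 SD in both duplicates, and also a hit in the primary screen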); details: Fluo-4 calcium flux, at 10 µM; stronger effect = higher value
# [14] = serotonin-gated TRPC4 signal block – cell-based, second counter screen, HEK293 TRPC4/5HT1a, Fluo-4, counter-screen for TRPC4 inhibitor project, confirmation (AID 434978;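 active = primary screen active whose calcium signal fell more than 3 SD beyond the full-serotonin control mean in both duplicate plates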;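 also: serotonin given first at submaximal then at maximal dose after compound preincubation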); details: Fluo-4 calcium flux, at 10 µM, serotonin added to trigger calcium flux; stronger effect = higher value
# [15] = tested on: TRPC4 (mouse), co-expressed with 5HT1a in HEK293; assay: enhancement of serotonin-evoked TRPC4 response – cell-based, second counter screen, HEK293 TRPC4/5HT1a, Fluo-4, counter-screen for TRPC4 potentiator project, confirmation (AID 434979;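 active = signal rise over 3 SD above mean of control wells given weak agonist, in both repeats and first screen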); details: Fluo-4 calcium flux, at 10 µM, serotonin added at its EC20 dose; stronger effect = higher value
# [16] = nonspecific calcium rise without TRPC4 – cell-based, HEK293 mu-opioid receptor line, counter-screen for TRPC4 activator project, confirmation (AID 449723;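 active = hit in primary screen, with calcium signal over 5 SD above buffer well mean in both duplicates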;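 also: counter screen cells carry the mu-opioid receptor alone and lack TRPC4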); details: HEK293 mu-opioid cells, Fluo-4 calcium fluorescence, at 10 µM; stronger effect = higher value
# [17] = nonspecific potentiation of DAMGO calcium response – cell-based, HEK293 mu-opioid receptor line, counter-screen for TRPC4 allosteric potentiator project, confirmation (AID 449724;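 active = calcium signal rise more than 3 SD above the low-dose agonist control mean, in both duplicate plates and the primary screen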); details: HEK293 mu-opioid receptor cells, Fluo-4 calcium flux, at 10 µM, compound added before EC20 DAMGO stimulus; stronger effect = higher value
Structure (SMILES),outcome [1],outcome [2],outcome [3],potentiation [4],outcome [5],outcome [6],outcome [7],outcome [8],outcome [9],outcome [10],outcome [11],outcome [12],outcome [13],outcome [14],potentiation [15],outcome [16],outcome [17],outcome [15],potentiation [3],outcome [4]
O=[N+]([O-])c1cc(Cl)cc(/C=N/NC(=S)Nc2ccc(S(=O)(=O)N3CCOCC3)cc2)c1O,inactive,inactive,inactive,15% (active),inactive,inactive,inactive,inactive,inactive,inactive,inactive,inactive,inactive,inactive,10.1% (active),inactive,inactive,–,–,–
Cc1ccc(Cl)cc1N1CCN(Cc2nc3ccsc3c(=O)[nH]2)CC1,inactive,inactive,inactive,25% (active),inactive,inactive,inactive,inactive,inactive,inactive,inactive,inactive,inactive,inactive,–,inactive,inactive,inactive,–,–
CCOc1ccc(CN(C)CC(=O)NNC(=O)c2ccc(Cl)cc2)cc1OC,inactive,inactive,–,22% (active),inactive,inactive,inactive,inactive,inactive,inactive,inactive,inactive,inactive,inactive,11% (active),inactive,inactive,–,41% (active),–
CC(C)CCc1noc(CN2CCN(c3ccc(Cl)cn3)CC2)n1,inactive,inactive,inactive,–,inactive,inactive,inactive,inactive,inactive,inactive,inactive,inactive,inactive,inactive,–,inactive,inactive,inactive,–,inactive
COc1ccc(S(=O)(=O)n2nc(OC(=O)c3ccccc3Br)cc2N)cc1,inactive,inactive,inactive,–,inactive,inactive,inactive,inactive,inactive,inactive,inactive,inactive,inactive,inactive,–,inactive,inactive,inactive,–,inactive
CCCCN(C)CCNC(=O)C1CCCN(S(=O)(=O)c2cccc3nsnc23)C1 (configuration not stated),inactive,inactive,–,–,inactive,inactive,inactive,inactive,inactive,inactive,inactive,inactive,inactive,inactive,7.12% (active),inactive,inactive,–,11% (active),inactive
CCN1C(=O)/C(=C\N2CCCc3ccccc32)SC1=S,inactive,inactive,inactive,–,inactive,inactive,inactive,inactive,inactive,inactive,inactive,inactive,inactive,inactive,–,inactive,inactive,inactive,–,inactive
CC(CCc1ccc(O)cc1)N(C)CCc1ccccc1 (configuration not stated),inactive,inactive,inactive,–,inactive,inactive,inactive,inactive,inactive,inactive,inactive,inactive,inactive,inactive,–,inactive,inactive,inactive,–,inactive
CCNC(=S)N/N=C/c1cc(C)n(-c2ccc(Cl)cc2)c1C,inactive,inactive,inactive,19% (active),inactive,inactive,inactive,inactive,inactive,inactive,inactive,inactive,inactive,inactive,17.3% (active),inactive,inactive,–,–,–
CCc1ccc(OCC(=O)NC2CCCCC2)c(Br)c1,inactive,inactive,inactive,46% (active),inactive,inactive,inactive,inactive,inactive,inactive,inactive,inactive,inactive,inactive,135% (active),inactive,inactive,–,–,–
O=Cc1c(N2CCCCC2)nc2ccccn2c1=O,inactive,inactive,inactive,–,inactive,inactive,inactive,inactive,inactive,inactive,inactive,inactive,inactive,inactive,–,inactive,inactive,inactive,–,inactive
COC(=O)c1ccccc1N=Nc1c(C)[nH][nH]c1=O,inactive,inactive,inactive,73% (active),inactive,inactive,inactive,inactive,inactive,inactive,inactive,inactive,inactive,inactive,14.7% (active),inactive,inactive,–,–,–
OCCNCc1cc(Br)ccc1OCc1ccccc1,inactive,inactive,inactive,–,inactive,inactive,inactive,inactive,inactive,inactive,inactive,inactive,inactive,inactive,–,inactive,inactive,inactive,–,inactive
O=C1CC(NS(=O)(=O)c2cccs2)CN1c1ccccc1 (configuration not stated),inactive,inactive,inactive,14% (active),inactive,inactive,inactive,inactive,inactive,inactive,inactive,inactive,inactive,inactive,29.8% (active),inactive,inactive,–,–,–
CCOP(=O)(OCC)c1nc(-c2ccc(Cl)cc2Cl)oc1N1CCCCC1,inactive,inactive,inactive,–,inactive,inactive,inactive,inactive,inactive,inactive,inactive,inactive,inactive,inactive,54.2% (active),inactive,inactive,–,–,inactive
Cc1sc2nc(SCC(N)=O)n(C)c(=O)c2c1C,inactive,inactive,inactive,16% (active),inactive,inactive,inactive,inactive,inactive,inactive,inactive,inactive,inactive,inactive,26.5% (active),inactive,inactive,–,–,–
